In PubChem BioAssay (Tox21) one finds Potency data, which are given here for 25 compounds.

“And” between values parts separate entries of the source, which are not always exact repeats. Equal entries are not always repeated. Inconclusive results are not listed. Entries that show only a call come without a potency. The source made the active and inactive calls. The call rests on the fitted dose curve.

A short description of the assay: Nuclear factor erythroid 2-related factor 2/antioxidant responsive element (Nrf2/ARE) small molecule agonists: luciferase reporter gene qHTS assay in human keratinocytes (AID 1919969). Further: nearly all actives have a fitted effect of over 35% in size. To be noted: KeratinoSens HaCaT ARE-luciferase, luminescence, 24 h; series mostly up to 92.4 µM.
Potency means the concentration at half of the fitted maximal effect.

Regarding `CCCCOCCOCCOC(=O)CCCCC(=O)OCCOCCOCCCC`, the Potency result was “inactive”.

For the compound `O=S(=O)(O)c1cc(O)c(O)c(S(=O)(=O)O)c1`, the Potency result was “inactive”.

`C[C@@H]1CC(=O)NN=C1c1ccc(NN=C(C#N)C#N)cc1`: the Potency was 23.7 µM (active) and 26.6 µM (active).

As to `CC(C)Oc1ccc2c(=O)c(-c3ccccc3)coc2c1`, the Potency is 376 nM (active) and 266 nM (active).

For the compound `CCCCC(CC)CCC(CC(C)C)OS(=O)(=O)O` (stereo not given), the Potency result was “inactive”.

`CCOC=C(C(=O)OCC)C(=O)OCC`: the Potency result was “inactive”.

Turning to `COCCCC/C(=N\OCCN)c1ccc(C(F)(F)F)cc1`, the Potency entry was “inactive”.

For the compound `CC(=O)/C=C/C1C(C)=CCCC1(C)C` (stereo not given), the Potency result is “inactive”.

For the compound `O=C1Nc2ccccc2C1(c1ccc(O)cc1)c1ccc(O)cc1`, the Potency is 386 nM (active) and 841 nM (active).

On to `C[C@]12CC[C@H]3[C@@H](CCC4=CC(=O)CC[C@@]43C)[C@@H]1CC[C@@H]2C(=O)CO`, for which the Potency entry was “inactive”.

On to `CCCCC(CC)COC(C)=O` (stereo not given), for which the Potency entry was “inactive”.

Turning to `CC(=O)OC[C@H]1O[C@@H](OC(C)=O)[C@H](OC(C)=O)[C@@H]1OC(C)=O`, the Potency result is “inactive”.

Turning to `c1ccc2sc(SSN3CCOCC3)nc2c1`, the Potency was 24.3 µM (active).

With `CNCCCC12CCC(c3ccccc31)c1ccccc12`, the Potency entry was “inactive”.

Take `CO[C@@]1(NC(=O)C(C(=O)O)c2ccc(O)cc2)C(=O)N2C(C(=O)O)=C(CSc3nnnn3C)CO[C@@H]21` (stereo not given in full): the Potency result is “inactive”.

`O=C(O)CC(=O)O`: the Potency entry was “inactive”.

`CC(C)c1ccc2c(C(C)C)cc(C(C)C)c(S(=O)(=O)O)c2c1`: the Potency entry was “inactive”.

Regarding `CCCCC(CC)COP(=O)(O)OCC(CC)CCCC` (stereo not given), the Potency result is “inactive”.

Consider `COC(/C=C(\C)CCC=C(C)C)OC`, for which the Potency result was “inactive”.

Take `CC(CCC(=O)O)C(=O)O` (stereo not given): the Potency entry was “inactive”.

Turning to `CCCCCCCCS(=O)(=O)Cl`, the Potency result was “inactive”.

As to `O=C(c1ccccc1O)c1ccccc1O`, the Potency result was “inactive”.

As to `CCOc1ccc2c(c1)C(C)=CC(C)(C)N2`, the Potency was 68.2 µM (active) and 68.6 µM (active).

As to `COc1ccccc1NC(=O)CC(C)=O`, the Potency entry was “inactive”.

As for `Nc1ccc(N)c(Cl)c1`, the Potency was 54.4 µM (active) and 27.3 µM (active).
